Cruzain Triton: inhibitors of Trypanosoma cruzi cruzain with detergent; P25779; purified cruzain, Z-FR-AMC fluorescence, 0.01% Triton; Potency, µM, inactives show max response, negative = inhibition, hits mostly inhibitors; actives 0.43% (n = 200,000);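 further: plate controls were neutral wells for no effect and buffer without enzyme for full effect; nearly all actives have a fitted effect of over 40% in size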
Target sequence (P25779 123-467 limits assumed): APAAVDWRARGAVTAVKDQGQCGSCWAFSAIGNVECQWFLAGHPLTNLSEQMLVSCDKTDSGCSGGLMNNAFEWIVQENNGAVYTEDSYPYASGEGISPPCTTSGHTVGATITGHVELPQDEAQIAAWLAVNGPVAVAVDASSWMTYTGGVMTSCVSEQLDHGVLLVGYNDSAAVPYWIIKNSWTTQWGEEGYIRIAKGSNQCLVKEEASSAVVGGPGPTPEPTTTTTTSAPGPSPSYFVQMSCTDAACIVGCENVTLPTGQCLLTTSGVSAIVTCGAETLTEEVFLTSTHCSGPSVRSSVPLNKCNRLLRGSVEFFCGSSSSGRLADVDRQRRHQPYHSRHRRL
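Cruzain (1.5 nM) preincubated 15 min at RT with compound in 100 mM sodium acetate pH 5.5, 5 mM DTT, 0.01% Triton X-100. Reaction started with 2 uM Z-FR-AMC; AMC fluorescence (ex 360/em 450 nm) change over 60 s gave rate.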
Cruzain noTriton: inhibitors of Trypanosoma cruzi cruzain without detergent; P25779; actives 2.3% (n = 200,000); Potency, µM, for inactives: max response, negative = inhibition, usual class: inhibitors; purified cruzain, Z-FR-AMC fluorescence, no detergent;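 further: plate controls were enzyme without inhibitor for no effect and buffer without enzyme for full effect; nearly all actives have a fitted effect of over 40% in size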
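Detergent-free condition (0.00005% Triton X-100) in acetate buffer pH 5.5 with DTT. 1.5 nM enzyme and compound were pre-mixed 15 min, then 2 uM Z-FR-AMC substrate added; reaction progress from fluorescence change between first and third reads (60 s).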
Numbers without * were called inactive; u = inconclusive. In the library only some 2.4% were active in any assay of this set; here they are far more common. The call rests on the fitted dose curve; in most records, active means well fitted curve in the direction sought with a large enough effect; inconclusive means small, poorly fitted or top-dose-only effect, or another doubt; inactive means no such curve, though single readings can be large; an effect the other way counts as inactive or inconclusive. Potency means the concentration at half of the fitted maximal effect.

SMILES	Cruzain Triton	Cruzain noTriton
CCOC(=O)c1c(NC(=S)Nc2ccccc2)sc2c1CC(C)(C)SC2	-4%	13µM*
CCCc1c(OCC(O)COc2ccc3c(=O)cc(C(=O)O)oc3c2CCC)ccc(C(C)=O)c1O (configuration not stated)	-8%	u
O=C(NCCCc1nc2ccccc2n1Cc1c(F)cccc1Cl)C1CCCCC1	-1%	-10%
O=C(Nc1ccc2oc(-c3ccncc3)nc2c1)c1c(F)c(F)c(F)c(F)c1F	3%	10µM*
COC(=O)c1ccc(-c2ncc(-c3cccc4ccccc34)o2)cc1	20µM*	u
CCCOC(=O)c1c(NC(=O)C2c3ccccc3Oc3ccccc32)sc2c1CCCC2	-4%	25µM*
O=C(/C(=C(\[O-])c1ccccc1)[n+]1ccc2ccccc2c1)c1ccccc1	-2%	u
O=C(O)/C=C(/C(=O)O)[C@]12CCN3CC4=CCO[C@@H]5CC(=O)N[C@@H]1C5[C@H]4C[C@H]32 (some centres not stated)	-5%	7%
CCc1nn(Cc2cccc(F)c2)c(=O)c2cc3cc(C)ccc3n12	-4%	-9%
CCc1ccc(NC(=O)Cn2ccn(-c3ccc(OC)cc3)c(=O)c2=O)cc1	-10%	14%
N#C/C(=C\c1cn(Cc2ccccc2)c2ccccc12)C(=O)NCc1ccco1	-6%	-13%
C(=N\Nc1nc2ccccc2s1)/c1ccc2c(c1)OCO2	-1%	-4%
CCSc1nnc(NC(=O)c2csc3c2CCC(C)C3)s1 (configuration not stated)	-2%	13µM*
Cc1ccc(-c2csc3ncnc(SCC(=O)NCc4ccc5c(c4)OCO5)c23)cc1	-1%	25µM*
O=C(Nc1ccc2oc(-c3cccc4c(Br)cccc34)nc2c1)c1ccc(F)cc1	0%	16%
O=C(Cn1c(=O)n(Cc2ccco2)c(=O)c2ccccc21)Nc1cccc(F)c1	-9%	-19%
Cc1ccc([S+](=O)([O-])N(c2ccccc2)[S+](=O)([O-])C(F)(F)F)cc1	2%	-13%
CCSc1nnc(NC(=O)c2ccc3c(c2)OCO3)s1	-1%	25µM*
Cc1cccc(N2CCN(S(=O)(=O)c3ccc(-c4cc(C(F)(F)F)on4)s3)CC2)c1C	3%	-18%
COc1ccccc1-c1cc(C(=O)Nc2sc3c(c2C#N)CCC(C)C3)c2ccccc2n1 (configuration not stated)	1%	3.2µM*
Cc1c(NC(=O)c2ccc(N3CCCC3)c([N+](=O)[O-])c2)cccc1-c1nc2ccccc2s1	-7%	7.9µM*
CCC(C)O (configuration not stated)	1%	-2%
O=c1cc(-c2ccccc2)c2ccc3c(c2o1)CN(Cc1ccccc1)CO3	-25%	u
CC(=O)c1cccc(NC(=O)C(OC(=O)/C=C/c2ccc3c(c2)OCO3)c2ccccc2)c1 (configuration not stated)	2%	10µM*
CCOc1ccc(CN2C(=O)c3ccccc3Sc3ccc(C(=O)NCCc4ccccc4)cc32)cc1	-6%	u
SMILES	Cruzain Triton	Cruzain noTriton
O=S(=O)(Nc1ccc(-c2nc3cccnc3s2)cc1)c1ccc(Cl)s1	-12%	u
COc1cc(C)ccc1OCCOc1cc(C)ccc1Cl	-1%	20µM*
CCN(CC)S(=O)(=O)c1ccc2c(c1)N(CC(=O)N1CCN(c3ccc(F)cc3)CC1)C(=O)CO2	-3%	u
Cc1c(C)n(Cc2ccccc2)c2ccc(C(=O)N3CCN(c4ccccc4)CC3)cc12	-2%	u
Cc1ccc(Nc2sc(C(=O)c3ccccc3)c(N)c2S(=O)(=O)c2ccccc2)cc1Cl	-5%	4µM*
CCOc1ccc2c(c1)sc(N)[n+]2Cc1cc(C)cc2cccnc12	-10%	1%
CCc1c(C)sc2c1CCN(C(=O)Nc1ccccc1C(=O)OC)C2c1ccc(F)cc1 (configuration not stated)	0%	u
O=C(CSc1nccn1Cc1ccco1)Nc1ccc(OC(F)(F)F)cc1	-11%	7%
CCCN1C(=O)c2[nH]nc(-c3ccccc3O)c2C1c1ccc(OCc2ccccc2)c(OC)c1 (configuration not stated)	-8%	u
COc1cc(NC(=O)COC(=O)CNS(=O)(=O)c2ccc(F)c(F)c2F)cc(OC)c1	28µM*	25µM*
NS(=O)(=O)c1ccc(CCN2C(=O)/C(=C\c3ccc(Cl)cc3)SC2=S)cc1	-2%	25µM*
COc1ccc(NC(=O)/C(C#N)=C/c2cc(C)n(-c3ccc(F)cc3)c2C)cc1	0%	-15%
COc1ccc(C2CC(=O)c3cc(-c4nc(-c5cccc([N+](=O)[O-])c5)cs4)c(=O)n(-c4ccccc4)c3C2)cc1 (configuration not stated)	0%	-4%
Cc1ccccc1C(=O)Oc1cc(-c2ccc3c(c2)OCO3)cc(=O)c2c(C)oc(C)c12	-9%	20µM*
Cc1ccc(-n2nnnc2SCC(=O)Nc2nc(-c3ccc(F)cc3)cs2)cc1C	4%	u
COC(=O)c1cc(=O)n(CCc2ccc(OC)cc2)c(=Nc2ccc(F)c(Cl)c2)s1	0%	-20%
Cc1c(CC(=O)NCCc2ccc(Cl)cc2)c(=O)oc2c(C)c3occ(C(C)(C)C)c3cc12	-1%	8%
COC(=O)[C@H](Cc1ccccc1)NC(=O)O[C@@H]1C(=O)c2ccc(OC)cc2O[C@H]1c1ccc2c(c1)OCO2	2%	-17%
Cc1ccc(Cc2c(C)nc3nc(SCC(=O)NCCC(C)C)nn3c2C)cc1	-1%	0%
CCOc1ccc(-c2nnc(SCC(=O)Nc3cc(F)ccc3F)o2)cc1	-7%	10µM*
COc1ccc(/C=C/C(=O)Nc2cc(S(=O)(=O)N3CCCCC3)ccc2N2CCCCC2)cc1OC	-2%	-28%
O=C(Nc1nc2ccc(Cl)cc2s1)c1ccc(Br)o1	0%	20µM*
CCc1ccc(NC(=O)CSc2nc3n[nH]c(C)c3c(=N)n2-c2ccc(C)cc2)cc1	-1%	-8%
N#C/C(=C\c1ccc(Oc2ccc(C(F)(F)F)cc2[N+](=O)[O-])cc1)c1nc2ccccc2[nH]1	2%	u
Cc1nc(NC(=O)c2ccccc2)sc1-c1csc(NCc2ccccc2)n1	4%	u
SMILES	Cruzain Triton	Cruzain noTriton
COc1ccc(/C=N/Nc2ccc(C(F)(F)F)cc2[N+](=O)[O-])cc1	-4%	2%
COc1ccccc1-c1nc(NCc2cccnc2)c2ccccc2n1	3%	-10%
CC1=Nc2cc(C(=O)NCc3ccccc3Cl)ccc2Sc2c(C)ccc(C)c21	-4%	32µM*
Cc1[nH]nc(-c2ccc(OCc3cnn(-c4ccccc4)c3)cc2O)c1Oc1ccc(F)cc1	8%	u
Cc1ccn2cc(CNC(=O)c3cccc(C(F)(F)F)c3)nc2c1	-3%	-6%
CCOC(=O)c1cccc(NC(=O)c2cc3sccc3n2Cc2ccc(Cl)cc2)c1	4%	9%
COC(=O)c1c(-c2cccs2)csc1NC(=O)COc1ccc(C(C)(C)C)cc1	-4%	25µM*
Cc1ccc(NCc2cccn2-c2nnc(N3CCCCCC3)s2)cc1	-4%	-9%
CCN1c2ccccc2-c2nc(SCC(=O)Nc3cc(C)c(Cl)cc3OC)ncc2S1(=O)=O	-3%	25µM*
O=C(Cc1sc(-c2ccccc2Cl)nc1-c1ccccc1)Nc1ccccc1	7%	13µM*
CCc1ccccc1NC(=O)c1cc2sc(Cl)cc2n1CC	10%	10%
CCOC(=O)C(Sc1ncnc2c1sc1nc(N3CCOCC3)c3c(c12)CCCC3)c1ccccc1 (configuration not stated)	8%	3.2µM*
Cc1cccc(/C=C\c2nc3ccccc3c(=O)[nH]2)c1	27%	u
O=C(c1ccccc1)N1CCn2c(nc3ccccc32)C1	0%	-8%
CC(=O)c1c(C)[nH]c(C(=O)Nc2nc(-c3ccc(Cl)cc3)cs2)c1C	-8%	-11%

Compound activity from PubChem.
